“And” between values parts separate entries of the source, which are not always exact repeats. Identical values can stand only once. Out of some 2,000 compounds screened, about 25 (1%) were called active.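 The calls were made as follows: active = log2 luciferase ratio at or below -0.5849, meaning signal at two thirds of solvent-only control or lower; inactive = the rest.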 Shown is part of a subset that was picked to be rich in actives.

This assay can be described thus: inhibitors of EIF4E gene expression, primary screen, cell-based, HT1080, luciferase reporter (AID 1224817).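 Also: luciferase reports endogenous eIF4E expression since it is co-expressed from the native EIF4E locus.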 The following applies: HT1080 EIF4E-luc2 knock-in reporter, 16 h, at 2.5 µM, stronger effect = lower value. A general note: In a reporter assay the amount or activity of a reporter protein is the signal.
For `COC1C(O)C(C)OC(OC2C(Oc3cccc4c(O)c5c(=O)oc6ccc(C)c7c(=O)oc(c34)c5c67)OC(C)C(O)C2O)C1O` (stereo not given), the log2 luciferase activity ratio was -0.702 (active) and -0.391 (inactive). For `CC(=N\O)/C(C)=N/O.CC(=N\O)/C(C)=N/O.CC(=N\O)/C(C)=N/O.CC(=N\O)/C(C)=N/O.[Cu].[Cu]` the value was 0.204 (inactive); for `Oc1c(Cl)c(Cl)c(Cl)c(Cl)c1Cl`, 0.387 (inactive); for `C[C@]12CC[C@H]3[C@@H](CCC4=CC(=O)CC[C@@H]43)[C@@H]1CC[C@@H]2OC1(O)C(=O)c2ccccc2C1=O`, -0.175 (inactive). In the case of `NC(CSC1c2ccccc2-c2ccccc21)C(=O)O` (stereo not given), the log2 luciferase activity ratio was -0.0184 (inactive). For `COC(=O)C1=COC(C)C2CN3CCC4(C(=O)Nc5ccccc54)C3CC12` (stereo not given) the value was 0.122 (inactive). Under `CC1=C2C(=O)[C@H]3[C@@H](CC=C4C[C@@H](O)CC[C@@]43C)[C@@H]2CC[C@]12O[C@@H]1C[C@H](C)CN[C@H]1[C@H]2C` stands 0.0474 (inactive). Under `CC(=O)c1c(O)c(C)c(O)c(Cc2c(O)c3c(c(C(=O)/C=C/c4ccccc4)c2O)OC(C)(C)C=C3)c1O` stands -1.16 (active); under `COc1cc(CCN)c(OC)c(OC)c1`, -0.289 (inactive); under `CC[C@](O)(C(=O)O)c1cc2n(c(=O)c1CO)Cc1cc3ccccc3nc1-2`, -0.308 (inactive).

Take `CC1CCC2(O)C3(C)CC4(O)OC2(C1O)C1(O)C3(O)C(OC(=O)c2ccc[nH]2)C(O)(C(C)C)C41C` (stereo not given): the log2 luciferase activity ratio is -0.662 (active) and 0.224 (inactive). For `c1ccc(CCN2CCCCCC2)nc1` the value was 0.334 (inactive); for `O=C(c1ccccc1)C1C(c2ccccc2[N+](=O)[O-])N1C1CCCCC1` (stereo not given), -0.136 (inactive). For `CC1=CC23C(COC(=O)C24CO4)C(C(=O)O)=CC3C1C` (stereo not given) the value was -0.125 (inactive).

On to `O=C(Nc1ccc([As](=O)(O)O)cc1)Nc1cccc(Cl)c1Cl`, for which the log2 luciferase activity ratio is 0.175 (inactive). Under `Cc1c2ccncc2c(C)c2c1[nH]c1ccccc12` stands -1.19 (active). Under `CC(Cc1ccc(Cl)cc1Cl)NO` (stereo not given) stands 0.563 (inactive).

With `CC(=O)O[C@@H]1[C@@H](O)C2=C3[C@]4(C)[C@@H]1C(C)(C)C(=O)C[C@@H]4[C@]3(O)[C@H](OC(C)=O)[C@@]1(C[C@@H]1C)C2=O`, the log2 luciferase activity ratio is -0.11 (inactive). Under `COc1cc2c(cc1OC)C13CCN4C=C5CCOC6CC(=O)N2C1C6C5CC43` (stereo not given) stands 0.124 (inactive) and 0.181 (inactive); under `CCCCCC(O)C1C(=O)OC(C)C(O)/C=C/C=C/C=C/C=C/C=C(\C)C(O)C(O)C(O)CC(O)CC(O)CC(O)CC(O)CC1O` (stereo not given), -0.286 (inactive).

The record behind these values is PubChem BioAssay AID1224817 (Yan Lab, Georgia Cancer Center, Augusta University, 2016).
